Shown are actives, neighbours in structure and some others; about 3.4% of the full set was active somewhere.
MITF primary = human MITF inhibition, primary screen; AlphaScreen MITF homodimerization, bead proximity signal; inhibition, % at 2.6 µM; 650,000 compounds, 0.91% hits; in the data active = inhibition above about 50%;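 also: 0% = vehicle wells with protein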
GPR151 ag = activators of human GPR151; 650,000 compounds, 1% hits; PathHunter beta-arrestin GPR151 cells, luminescence; Q8TDV0; activation, % at 11.2 µM; AID 1508602; in the data active = activation above about 4.9%;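 also: 0% = median of compound wells and 100% = cells with positive control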
TEAD-YAP block = TEAD-YAP interaction inhibition. HEK-TIYL cells, TEAD-Gal4/YAP UAS-luciferase luminescence. inhibition, % at 9.12 µM. 640,000 compounds, 1.4% hits; in the data active = inhibition above about 32%;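 also: 0% = median of test compound wells and 100% = reference inhibitor wells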
FBW7 act = human FBW7 E3 ligase activation, primary screen; 650,000 compounds, 0.13% hits; normalized activity (activation), % at 26.1 µM; AlphaScreen FBW7–phospho-cyclin E peptide binding, activator screen; Q969H0; in the data active = normalized activity above about 1.9%;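 also: purified mutant Fbw7 with reduced substrate affinity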
Target sequence (Q969H0 whole entry, looked up): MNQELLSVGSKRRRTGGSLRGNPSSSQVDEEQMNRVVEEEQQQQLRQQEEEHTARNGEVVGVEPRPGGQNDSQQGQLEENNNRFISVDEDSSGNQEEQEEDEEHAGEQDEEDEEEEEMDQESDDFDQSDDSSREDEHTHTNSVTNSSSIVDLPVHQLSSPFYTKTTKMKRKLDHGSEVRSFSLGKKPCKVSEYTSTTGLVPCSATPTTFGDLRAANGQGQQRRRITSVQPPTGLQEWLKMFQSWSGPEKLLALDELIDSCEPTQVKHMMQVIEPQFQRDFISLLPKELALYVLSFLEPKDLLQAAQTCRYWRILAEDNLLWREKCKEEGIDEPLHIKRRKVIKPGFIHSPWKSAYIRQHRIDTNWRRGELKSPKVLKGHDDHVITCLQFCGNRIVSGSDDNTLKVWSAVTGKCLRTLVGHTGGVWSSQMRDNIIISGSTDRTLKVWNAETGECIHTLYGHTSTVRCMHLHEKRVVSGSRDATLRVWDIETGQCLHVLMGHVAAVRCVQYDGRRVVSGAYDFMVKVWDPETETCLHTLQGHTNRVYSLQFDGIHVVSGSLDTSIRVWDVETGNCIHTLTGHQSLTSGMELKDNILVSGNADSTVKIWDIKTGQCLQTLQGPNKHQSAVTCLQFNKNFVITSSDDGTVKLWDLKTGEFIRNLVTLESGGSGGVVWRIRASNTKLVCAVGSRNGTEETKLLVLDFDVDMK
MITF inh conf = confirmation of human MITF inhibitors. 4,700 compounds, 16% hits. AID 1259372. AlphaScreen MITF homodimerization, biotin/His-MITF beads. shares compounds with MITF primary. inhibition, % at 2.6 µM;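 active = inhibition above a cutoff derived from the DMSO control wells, cut at about 28% in these data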;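 also: 0% = MITF dimer wells with DMSO only; inhibitors lower the bead chemiluminescence by keeping MITF from dimerizing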
AlphaScreen DR = counter-screen: compounds optically interfering with AlphaScreen; AID 1259373; AlphaScreen optical interference counterscreen, cell-free; shares compounds with MITF primary; 480 compounds, 6% hits; IC50, µM; call rule not given here
AlphaScreen intf2 = counter-screen: compounds optically interfering with AlphaScreen; 4,700 compounds, 7.6% hits; LysRS AlphaScreen counterscreen, signal interference, triplicate; shares compounds with MITF primary; inhibition, % at 2.6 µM;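 active = inhibition above a cutoff derived from the DMSO control wells, cut at about 30% in these data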
* marks the source's active call; other numbers are inactive results; · = no result shown; ! = not confirmed by another sample.

SMILES | MITF primary | GPR151 ag | TEAD-YAP block | FBW7 act | MITF inh conf | AlphaScreen intf2 | others
CC(C)CNC(=O)c1cc2nc(-c3ccccc3)cc(-c3ccccc3)n2n1 | -8 | 0 | -3 | 0 | · | ·
CCn1ccc(C(=O)Nc2nc(-c3ccccn3)cs2)n1 | 83* | 3 | -23 | -1 | 73* | 101*
CC(C)NC(=O)c1cnc(N2CCN(c3ccccn3)CC2)c2ccccc12 | -7 | 1 | 11 | 0 | · | ·
CCOC(=O)C1=C(c2ccc(F)cc2)C(=O)c2ccccc2C1=O | 14 | 0 | 26 | -1 | · | ·
Cc1ccc(S(=O)(=O)N2CCN(C(C)CC(=O)O)CC2)cc1 (configuration not stated) | 65* | -1 | -15 | 0 | -3 | 0
O=C(N1CCN(Cc2ccccc2)CC1)C12CC3CC(CC(O)(C3)C1)C2 | 53* | 1 | -3 | 0 | 13 | 10
C/C(=N/NC(=O)c1ccoc1C)c1ccc(F)cc1 | -7 | -7 | -16 | 0 | · | ·
COc1cc(OC)cc(C(=O)N2CCN(Cc3cccc(Cl)c3)CC2)c1 | 52* | 0 | -4 | 0 | 12 | 20
O=C(CN1C(=O)/C(=C\c2ccccc2)Oc2ccccc21)NC1CCCCC1 | 7 | -1 | -3 | 1 | · | ·
COc1cccc(CN2CCN(Cc3cc(OC)c(OC)c(OC)c3)CC2)c1OC | 62* | -1 | 4 | 0 | -12 | -2
CC1CCN(Cc2c(F)cccc2F)CC1 | 63* | 4 | -11 | 0 | -3 | 2
COc1cccc(/C=N\NC(=O)Cn2c(-c3nonc3N)nc3ccccc32)c1O | 12 | -1 | 29 | 0 | · | ·
O=C(N1CCCCCC1)C1(S(=O)(=O)c2ccc(Cl)cc2)CC1 | 62* | 1 | 11 | 0 | 3 | -1
CC1CCCC(C)N1C(=O)C1CCCCC1C(=O)O (configuration not stated) | -56 | 0 | -4 | 0 | · | ·
COc1ccc(CN2CCN(Cc3cc(OC)c(OC)cc3OC)CC2)cc1 | 76* | 1 | 0 | 0 | 10 | 19
Cc1ccc(-c2cccc3cnc(Nc4cccc(C(=O)N5CCCC5)c4)nc23)cn1 | 18 | 2 | 25 | 0 | · | ·
CNC(=O)c1ccccc1Nc1cc(Nc2ccc3[nH]nc(C4=CCNCC4)c3c2)ncc1C(F)(F)F | 2 | 1 | -36 | 0 | · | ·
COc1ccc(C(=O)Nc2ncc(Cc3cc(Cl)ccc3Cl)s2)cc1OC | 68* | -1 | -3 | 1 | -6 | 1
C/C(=N\NC(=O)Cc1cccs1)c1cccc(Br)c1 | 12 | 0 | -25 | 0 | · | ·
Cc1cccc(CN2CCN(C3CCC(C)CC3)CC2)c1 (configuration not stated) | 55* | 1 | -15 | 0 | 28* | 18 | AlphaScreen DR=>5.5
NC(=O)c1ccccc1NC(=O)CCCCCN1C(=O)c2ccccc2C1=O | 8 | 1 | 9 | 0 | · | ·
CCOc1ccc(CN2CCN(C(=O)c3ccccc3OC)CC2)cc1 | 57* | 1 | 31 | 0 | 4 | 16
O=C(O)/C=C/c1cccc(-c2cnn3c(NCCc4ccccn4)ccnc23)c1 | 53* | 0 | 3 | 0 | 3 | 15
CC(C)(C)c1ccccc1OCCCN1CCNCC1 | 60* | -1 | -15 | 0 | 3 | 4
COc1ccc(-c2nnc3sc(CN4CCc5ccccc5C4)cn23)cc1 | -4 | 0 | 3 | 0 | · | ·
SMILES | MITF primary | GPR151 ag | TEAD-YAP block | FBW7 act | MITF inh conf | AlphaScreen intf2 | others
CCN(CCCNC(=O)Cn1cnc2sc(C)c(S(=O)(=O)N3CCOCC3)c2c1=O)c1ccccc1 | 6 | 0 | -10 | 0 | · | ·
COCCNCCCCOc1ccc(OCc2ccccc2)cc1 | 66* | -1 | -28 | 0 | 11 | 15
S=c1[nH]nc(-c2cccnc2)n1/N=C/C=C/c1ccco1 | 71* | 0 | 1 | 0 | 77* | 2 | AlphaScreen DR=>6.5
COc1ccc(-n2nnnc2SCC(=O)Nc2ccc(NC(C)=O)cc2)cc1OC | -1 | 2 | 7 | 0 | · | ·
COc1ccc(C(CNCC(O)COCC2=CCC3CC2C3(C)C)N(C)C)cc1 (configuration not stated) | 73* | -3 | 4 | 0 | 26 | 31*
COc1ccccc1NC(=O)Cn1cnc2sc(C(=O)Nc3c(F)cccc3F)c(C)c2c1=O | 6 | 1 | 1 | 0 | · | ·
Cc1cccc(NC(=O)CC2Sc3ccc(C(F)(F)F)cc3NC2=O)c1C (configuration not stated) | 66* | 0 | 4 | 0 | 4 | -7
O=C1c2cccc3c([N+](=O)[O-])ccc(c23)C(=O)N1c1ccc(F)cc1 | 15 | 1 | 8 | 0 | · | ·
NC(=O)c1oc2ccccc2c1NC(=O)c1sc2ccccc2c1Cl | 58* | 0 | 5 | 0 | 8 | 6
CN(C)CCN(C)Cc1ccccc1F | 53* | 1 | -2 | 0 | -2 | -2
O=C(CSc1ncnc2c1sc1ccccc12)NC1CCCC1 | -4 | 0 | -6 | 0 | · | ·
COc1ccc(C(=O)Nc2nnc(C34CC5CC(CC(C5)C3)C4)s2)c(OC)c1 | 5 | -2 | 5 | 0 | · | ·
CCNC(=O)[C@@H]1C[C@H](NCc2ccc(OC)c(C)c2C)CN1C(C)C | 2 | 0 | 5 | 0 | · | ·
CCCCN1C(=O)C(=O)N(CC(=O)Nc2ccc(C)c(Cl)c2)C1=O | 66* | 0 | 4 | 0 | -12 | -5
CC1CCC(N2CCN(Cc3ccc(Cl)cc3)CC2)CC1 (configuration not stated) | 69* | -1 | -10 | 0 | 11 | 17
CCOc1ccc2nc(N=C(NC(=O)CC)NC(=O)CC)nc(C)c2c1 | 110* | -1 | -35 | 0 | 3 | 6
Ic1ccc(-n2cnc3nc4c(c(-c5ccccc5)c32)CCCC4)cc1 | 2 | 1 | 1 | 0 | · | ·
COc1ccc(-n2nc3c(c2NC(=O)c2ccc4c(c2)OCO4)CSC3)cc1 | 89* | -1 | 18 | 0 | -8 | -6
Cc1cc(OCCN2CCOCC2)ccc1[N+](=O)[O-] | 60* | -3 | -22 | 1 | 8 | 14
Cc1ccc(S(=O)(=O)C(CNC(=O)C(C)C)c2cccs2)cc1 (configuration not stated) | -8 | -1 | 1 | 0 | · | ·
CCOC(=O)CC1C(=O)NCCN1CC(c1ccccc1)c1ccccc1 (configuration not stated) | 4 | -1 | 1 | 0 | · | ·
COc1cc(NC(=O)c2ccc3nc(-c4ccccc4)sc3c2)cc(OC)c1OC | 68* | 2 | -1 | 0 | 6 | 5

Compound activity (PubChem BioAssay)
